# Compound activity as filed in PubChem BioAssay.
# PI5P4K alpha inh: qHTS for Inhibitors of phosphatidylinositol 5-phosphate 4-kinase (PI5P4K); PI5P4Kalpha enzyme, ADP-Glo luminescence, 60 min; stronger effect = lower value; max response, %; 1.2% of 330,000 active; active means max response of -50% or lower; inconclusive means between -30% and -50%; inactive means -30% or higher; further: value at the top dose of about 77 µM
#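 Reactions run in 0.038 M HEPES pH 7.4, 0.28 mM EGTA, 0.1% CHAPS and 5% DMSO, with PI5P4Kalpha, substrate, compound and 5 microM ATP final, one hour at room temperature. Readout is ADP-Glo luminescence.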
# HP1b chromo inh: HTS for Inhibitors of HP1-beta Chromodomain Interactions with Methylated Histone Tails. Potency, µM (top dose mostly 114 µM), hits mostly inhibitors. AlphaScreen HP1-beta / biotin-H3K9me3 peptide binding. 0.56% of 390,000 active. Chromobox protein homolog 1 (Homo sapiens), P83916. AID 540317, 2011; further: nearly all actives have a fitted effect of over 70% in size
#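 Compound inhibition of the preformed complex between 50 nM HP1-beta and 50 nM biotinylated H3K9me3 peptide was read by AlphaScreen. Buffer was PBS pH 7.4 with 0.01% Tween-20. Incubations ran 30 min at room temperature, with 10 ug/mL donor/acceptor beads.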
# L3MBTL1 inh: qHTS Assay for the Inhibitors of L3MBTL1 | AlphaScreen L3MBTL1–H3K9me1 peptide binding | Potency, µM (titrated, usually from 57.1 µM), hits mostly inhibitors | 0.66% of 230,000 active | Lethal(3)malignant brain tumor-like protein 1 (Homo sapiens), Q9Y468; further: nearly all actives have a fitted effect of over 60% in size
# Target sequence (Q9Y468 whole entry, looked up): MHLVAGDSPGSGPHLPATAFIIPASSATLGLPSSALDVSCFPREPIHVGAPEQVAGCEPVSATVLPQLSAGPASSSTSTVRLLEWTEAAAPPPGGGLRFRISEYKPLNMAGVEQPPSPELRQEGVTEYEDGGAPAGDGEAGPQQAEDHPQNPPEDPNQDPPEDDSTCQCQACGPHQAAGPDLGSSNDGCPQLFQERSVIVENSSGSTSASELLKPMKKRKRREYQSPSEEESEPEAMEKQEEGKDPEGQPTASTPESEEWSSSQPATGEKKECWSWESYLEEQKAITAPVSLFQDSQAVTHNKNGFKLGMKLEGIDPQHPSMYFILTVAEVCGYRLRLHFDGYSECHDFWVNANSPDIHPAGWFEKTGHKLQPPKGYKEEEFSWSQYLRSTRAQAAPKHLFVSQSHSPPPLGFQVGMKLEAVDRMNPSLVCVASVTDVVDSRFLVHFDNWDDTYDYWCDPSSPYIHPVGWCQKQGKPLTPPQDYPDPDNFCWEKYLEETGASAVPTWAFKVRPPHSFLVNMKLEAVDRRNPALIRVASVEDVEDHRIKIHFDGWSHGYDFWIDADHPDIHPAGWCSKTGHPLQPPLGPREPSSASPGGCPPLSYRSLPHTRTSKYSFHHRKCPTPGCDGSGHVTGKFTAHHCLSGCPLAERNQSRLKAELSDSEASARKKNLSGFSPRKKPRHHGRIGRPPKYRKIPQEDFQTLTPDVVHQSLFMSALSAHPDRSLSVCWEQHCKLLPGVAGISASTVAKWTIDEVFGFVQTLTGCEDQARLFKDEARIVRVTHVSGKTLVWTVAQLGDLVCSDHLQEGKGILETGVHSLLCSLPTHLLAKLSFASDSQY
#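 AlphaScreen proximity signal between nickel-chelate acceptor and streptavidin donor beads (final 10 ug/mL) reports binding of 50 nM L3MBTL1 to 75 nM biotin-H3 K9me1 peptide; complex incubated with compounds 30 min at room temperature; cefsulodin titration as control.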
# BAZ2B inh: qHTS Assay for Inhibitors of BAZ2B; Bromodomain adjacent to zinc finger domain protein 2B (Homo sapiens), Q9UIF8; AlphaScreen BAZ2B-H3K14Ac peptide displacement; Potency, µM (series often up to 114 µM), actives largely listed as inhibitors; 4.4% of 360,000 active; AID 504333, 2011; further: nearly all actives have a fitted effect of over 60% in size
#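 Protein-peptide AlphaScreen: BAZ2B 50 nM, b-H3K14Ac 50 nM, 1x PBS pH 7.4 + 0.01% Tween-20. Preincubation 30 min RT; cpd 30 min RT (top 110 uM); beads 20 min RT, light-protected.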
# G9a block: qHTS Assay for Inhibitors of Histone Lysine Methyltransferase G9a. Histone-lysine N-methyltransferase EHMT2 (Homo sapiens), Q96KQ7. G9a H3K9 monomethylation, AlphaScreen, 2 h. Potency, µM (titrated, usually from 102 µM), actives largely listed as inhibitors. 8.8% of 350,000 active. AID 504332, 2011; further: nearly all actives have a fitted effect of over 75% in size
#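 Quantitative HTS format: methyltransferase activity on a biotin-tagged H3K9 peptide is measured by AlphaScreen, using a rabbit anti-monomethyl-H3K9 antibody with streptavidin donor and anti-IgG acceptor beads. Final levels are 20 nM enzyme, 500 nM peptide, 20 uM SAM; 2 h RT.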
# JMJD2A Tudor inh: qHTS Assay for Inhibitors of JMJD2A-Tudor Domain; 4.4% of 390,000 active; AlphaScreen JMJD2A-Tudor / H3K4me3 peptide binding; Potency, µM (top dose mostly 114 µM), hits mostly inhibitors; Lysine-specific demethylase 4A (Homo sapiens), O75164; further: nearly all actives have a fitted effect of over 50% in size
# A number is an active result; i = inactive; ? = inconclusive; nt = no result shown; [ ] = remark or other dose. Compounds with a hit are over-represented: about 11% of the library has one in this group of screens. Unless noted, the call rests on the fitted dose curve; in most records, active means well fitted inhibition curve with a large enough effect; inconclusive means small, poorly fitted or top-dose-only effect; inactive means no such curve, though single readings can be large or run the other way.
SMILES,PI5P4K alpha inh,HP1b chromo inh,L3MBTL1 inh,BAZ2B inh,G9a block,JMJD2A Tudor inh
C#CCOCCOCCOCCNc1nc(N2CCN(C(=O)[C@H](CCCCN)n3cc(CC(C)O)nn3)CC2)nc(N2CCN(C(=O)[C@H](CCCCN)n3cc(CC(C)O)nn3)CC2)n1 (stereo partly specified),i,i,i,i,i[2.33 µM],i
CC(=O)N1CCCC1c1nc2ccccc2n1Cc1ccccc1F (stereo unspecified),nt,i,nt,i,i,i
NS(=O)(=O)c1ccc(NC(=S)NCc2ccccc2Cl)cc1,i,i,i,i,?,i
CNC(=O)[C@H]1O[C@@H](n2cnc3c(NCc4cccc(I)c4)nc(Cl)nc32)[C@H](O)[C@@H]1O,i,i,i,i,i,i
COc1ccc(Cl)cc1N1C(=O)c2cccnc2C1=O,i,i,nt,?,i,i
Cc1ccc(CNC(=O)Cc2nc3nc(C)cc(C)n3n2)cc1,i,i,i,i,i,i
CS(=O)(=O)N1CCC2(CCN(Cc3ccncc3)CC2)CC1,nt,nt,nt,nt,i[12.7 µM],nt
CC(=O)c1cccc(N=Cc2c(O)ccc3ccccc23)c1,i,i,i,?,1.6µM,71µM
Cc1ccc(NC(=O)C(C)Sc2nc3c(c(=O)[nH]2)CCCC3)cc1Cl (stereo unspecified),nt,i,nt,i,i,i
CCN(CC(=O)N1CCCC1)S(=O)(=O)c1ccc(OC)cc1,i,i,i,i,nt,i
CCN(C(=O)CN(C)S(=O)(=O)c1ccc2c(c1)n(C)c(=O)c(=O)n2C)c1cccc(C)c1,nt,i,nt,i,i,i
CCOC(=O)C1(CCc2ccccc2)CCN(C(=O)[C@@H]2C[C@@H](C)NC(=S)N2)CC1,i,i,i,i,44.7µM,i
COc1cc(C)c(NC(c2ccccc2)c2ccccc2)cc1OC,i,?,i,39.8µM,28.2µM,44.7µM
O=C(Nc1cc(Cl)ccc1Cl)c1cc(S(=O)(=O)N2CCc3ccccc3C2)ccc1F,nt,i,nt,i,i,i
COc1ccc(Cn2nnnc2C(CC(C)C)N2CCN(c3ccccc3)CC2)cc1 (stereo unspecified),i,i,i,i,i,i
Cc1ccc(S(=O)(=O)NNC(=O)c2ccc(O)cc2)cc1,i,i,i,i,?,i
O=C(c1cc(-c2ccc(Br)cc2)on1)N1CCc2ccccc2C1,i,i,nt,i,i,50µM
Cc1c(CC(=O)O)c(=O)oc2c(C)c(OCc3ccccc3Br)ccc12,i,i,nt,50µM,i,?
COc1ccccc1NC(=O)CSc1nnc(Cc2cccn2C)n1CCc1ccccc1,nt,i,i,50.1µM,?,?
Cc1ccc(-n2c(C)cc3c2CC(C)(C)CC3=O)cc1C,i,i,nt,?,?,56.2µM
CCN(CC)CCCN1C(=O)c2oc3ccccc3c(=O)c2C1c1cccnc1 (stereo unspecified),i,i,i,i,50µM,?
O=S(=O)(c1cccc2nsnc12)N1CCN(C/C=C\c2ccccc2)CC1,nt,i,nt,?,50.1µM,?
COc1ccc2nc(N(CCN(C)C)C(=O)c3ccc4c(c3)OCCO4)sc2c1,i,i,nt,?,nt,i
Cc1nc(-c2ccc(S(=O)(=O)NCc3ccc(F)cc3)cc2)co1,nt,i,nt,i,i,i
O=C(c1coc(=O)c(Br)c1)N1CCOCC1,?,?,14.1µM,50.1µM,?,?
SMILES,PI5P4K alpha inh,HP1b chromo inh,L3MBTL1 inh,BAZ2B inh,G9a block,JMJD2A Tudor inh
CN1CCCN(CC(O)COCc2cccs2)CC1 (stereo unspecified),i,i,i,i,40µM,i
Cc1cc(C)c2sc(NC(=O)c3ccc(S(=O)(=O)N4CCOCC4)cc3)nc2c1,nt,i,nt,i,i,i
COc1ccc(CCNC(=S)NC2CCN(Cc3ccccc3)CC2)cc1OC,i,i,i,i,i,i
O=c1[nH]cnc(CN2CCCCC2)c1O,i,i,nt,nt,nt,50.1µM
CC(=O)OCC1(C)CN(c2ccccc2)N(C(=O)c2ccc(C(C)(C)C)cc2)C1=O (stereo unspecified),i,i,nt,i,40µM,i
CCCN(CCC)C1CC(=O)N(Cc2ccccc2)C1=O (stereo unspecified),i,i,i,i,25µM,i
CCc1ccc2c(c1)c1nnc(NN)nc1n2CC,i,i,i,?,?,?
COc1cc(N(C)C)ccc1C=c1c2ccccc2n2c1cc(-c1ccccc1)[n+]2C,?,?,nt,nt,nt,17.8µM
Cn1c(=O)n(C)c2cc(NC(=O)CSc3nnc(-c4ccccc4O)n3-c3ccccc3)ccc21,i,i,i,50µM,i[12.7 µM],i
CCOC(=O)Cn1nc(-c2ccccc2)c2cnc3ccc(C)cc3c21,i,i,i,i,56µM,i
COc1ccccc1NC(=O)Cn1c(=O)n(-c2ccc(C)cc2)c(=O)c2ccc(C(=O)NCc3ccco3)cc21,nt,i,nt,i,i,i
COc1ccccc1C1c2[nH]c3ccccc3c2CCN1Cc1cnc(C)s1 (stereo unspecified),i,i,i,i,i,i[11.4 µM]
Cc1ccc(Cl)cc1NC(=O)C1CCN(c2nc3ccccc3n3cccc23)CC1,nt,i,nt,i,i,i
CC(C)OCCCNC(=O)c1sc(=S)n(C)c1N,i,?,i,i,14.1µM,i
O=C(NCc1ccc(Cl)cc1Cl)c1cccc(N2CCCS2(=O)=O)c1,nt,i,nt,i,i,i
Cc1[nH]c(-c2ccco2)nc1C(=O)O,nt,i,i,?,20µM,10µM
CCCOc1ccc(C2Nc3cccc4cccc(c34)N2)cc1,i,?,i,?,39.8µM,39.8µM
O=C(Cn1cc(S(=O)(=O)Cc2ccc([N+](=O)[O-])cc2)c2ccccc21)N1CCOCC1,i,i,nt,i,8.9µM,i
Cc1ccc(C)c(N(C)S(=O)(=O)c2ccc3[nH]cc(C(=O)NC4CCCC4)c(=O)c3c2)c1,nt,i,nt,i,i,?
